Screening data (PubChem)
Gli-Sufu block: Gli-Sufu pathway antagonism. 340,000 tested, 0.74% active. AID 588413. Sufu-KO-LIGHT fibroblasts, Gli luciferase reporter luminescence. inhibition, % at 5 µM;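 active means inhibition above about 55%, limit read from the data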;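 further: 0% = DMSO-treated cells and 100% = wells with medium but no cells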
Jurkat NFkB inh: inhibitors of the PMA/ionomycin-induced NF-kB reporter in Jurkat cells | PMA/ionomycin-induced NF-kB luciferase reporter, luminescence | inhibition, % at 4 µM | 330,000 tested, 0.53% active | AID 435003; in the data active means inhibition above about 50%
697 NFkB inh: lowers PMA/ionomycin-induced NF-kB signal in 697 B cells; inhibition, % at 4 µM; 697 B-cell NF-kB luciferase reporter, 16 h; 330,000 tested, 0.33% active; AID 435022; in the data active means inhibition above about 35%
Mdm2-MdmX inh: inhibitors of human Mdm2/MdmX interaction. SaOS-2 split-luciferase Mdm2/MdmX complementation, luminescence. inhibition, % at 8 µM. 330,000 tested, 3% active. AID 485346;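 active means inhibition of at least 50% at 8 µM in the primary screen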
Shn3 3UTR inh: Schnurri-3 reporter inhibition in Clone20 osteoblasts; AID 588674; Clone20 osteoblast Shn3 3'UTR firefly luciferase, 24 h; 360,000 tested, 0.52% active; inhibition, % at 12.5 µM;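 active means mean inhibition of at least 75% with every replicate also reaching 75%; inconclusive means mean inhibition at least 75% but some replicate below; inactive means mean inhibition below 75%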;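 further: 0% = median of neutral control wells and 100% = pilot-screen positive control compound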
Jurkat NFkB conf: inhibitors of the PMA/ionomycin-induced NF-kB reporter in Jurkat cells, retest; 2,700 tested, 27% active; AID 435020; Jurkat NF-kB luciferase, 16 h; inhibition, % at 4 µM; shares compounds with Jurkat NFkB inh;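 active means inhibition reaching about 45% at 4 µM in either replicate, limit read from the data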;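 further: plate controls were PMA/ionomycin stimulated DMSO wells for no effect and unstimulated DMSO wells for full effect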
697 NFkB conf: lowers PMA/ionomycin-induced NF-kB signal in 697 B cells | 697 B-cell NF-kB luciferase, 16 h | shares compounds with 697 NFkB inh | AID 449746 | 2,000 tested, 35% active | inhibition, % at 4 µM; in the data active means inhibition mostly above about 28%, no sharp cut-off; inactive means mostly below about 22%
Mdm2 MdmX conf: human Mdm2/MdmX binding inhibition, confirmed | inhibition, % at 8 µM | luminescent assay | shares compounds with Mdm2-MdmX inh | 10,000 tested, 55% active; in the data active means inhibition above about 40%
FLuc counter: inhibits full-length luciferase, flagging false Mdm2/MdmX hits; SaOS-2 full-length luciferase counterscreen, luminescence; inhibition, % at 8 µM; shares compounds with Mdm2-MdmX inh; 6,200 tested, 77% active;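 active means mean inhibition at 8 µM reaching about 37%, which flags the compound as non-specific, limit read from the data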;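 further: p53-null SaOS-2 cells with luciferase driven by a doxycycline-inducible promoter; compound on cells about two nights before reading with doxycycline added after day one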
Active calls of the source: *; i = inactive; ? = inconclusive; . = no result given. Sampled rows, rich in hits. Any-hit rate of the full collection: about 3.8%.

SMILES	Gli-Sufu block	Jurkat NFkB inh	697 NFkB inh	Mdm2-MdmX inh	Shn3 3UTR inh	Jurkat NFkB conf	Mdm2 MdmX conf	FLuc counter	others
COc1ccc(NC(=O)/C(Cl)=C(/Cl)S(=O)Cc2ccccc2Cl)cn1 (centres undefined)	72*	100*	-349	98*	.	98*	100*	2	697 NFkB conf=-110
CC(=O)Nc1cc(-c2nn(C)c(=O)c3ccccc23)ccc1N1CCCCC1	5	14	26	-1	3	.	.	.
Cc1c(C(=O)N2CCOCC2)[nH]c2c1C(=O)CC(c1ccccc1Cl)C2 (centres undefined)	41	52*	-57	73*	12	48*	56*	59*
C[C@@H]1C=CC(=O)O[C@@H]1c1ccc(Cl)cc1	6	96*	-33	79*	.	97*	61*	5
Cc1ccccc1-c1nc2sc3c(c2c(=O)n1N)CCCC3	34	-100	-276	27	-57	.	.	.	697 NFkB conf=-229
COc1ccc(OC)c2c1C(=O)C(Cl)=C(Cl)C2=O	17	60*	-111	96*	.	68*	100*	2
Cc1ccc(Nc2nc(N)c3ccccc3n2)cc1C	-3	-166	-248	-216	32	-120	.	.
Cc1ccc(C)c(S(=O)(=O)/N=C2\C=C(NS(=O)(=O)c3ccccc3)C(=O)c3ccccc32)c1	-9	1	1	22	8	.	.	.
O=C(Nc1nc(-c2ccccn2)cs1)c1ccc(Cl)s1	76*	65*	-98	70*	90*	44	80*	24
CCN1/C(=C/c2ccc3cc(C)ccc3[n+]2CC)Sc2cc(C)c(C)cc21	91*	93*	65*	81*	35	74*	85*	39*	697 NFkB conf=80*
COc1ccc(OC)c(C2C3=C(COC3=O)Nc3cc4c(cc32)OCO4)c1 (centres undefined)	14	77*	43*	55*	14	42	68*	125*	697 NFkB conf=39*
COc1ccc(/C=N/NC(=O)COc2ccccc2-c2ccccc2)cc1	33	56*	20	56*	-28	47*	68*	90*
Cc1ccc2oc(/N=C(\N)NC(=O)C(C)(C)C)nc2c1	75*	60*	-44	87*	.	87*	94*	32
Cc1nc(C(=O)NCCC(C)C)sc1C1(C)CC(c2cccc([N+](=O)[O-])c2)=NO1 (centres undefined)	12	-1	16	47	-65	.	.	.
CCNc1nnc(CCn2nc(C)c(Br)c2C)s1	19	-3	-10	-21	1	.	.	.
Cc1cccn2c(=O)c3cc(S(=O)(=O)c4ccccc4)c(=N)n(Cc4cccnc4)c3nc12	9	-4	-18	-5	2	.	.	.
CCCCNc1nnc(SCC(=O)c2c[nH]c3ccccc23)s1	-4	-3	-3	4	3	.	.	.
C=CCOC(=O)c1[nH]c2c(c1C)C(=O)CC(c1ccco1)C2 (centres undefined)	54	74*	-15	63*	.	50*	55*	86*
Cc1ccc(-c2cc(C(=O)N3CCCCCC3)no2)cc1	-67	-182	-229	-154	-27	-115	.	.
CC1C/C(=C/c2ccncc2)C(=O)/C(=C/c2ccncc2)C1 (centres undefined)	-3	96*	-128	99*	80	39	99*	51*
O=c1cnn([C@@H]2O[C@H](CO)[C@@H](O)[C@H]2O)c(=O)[nH]1	15	4	i	39	18	.	.	.	697 NFkB conf=i
COc1ccc(C(=O)N/N=C(\C)c2ccccn2)cc1OC	95*	96*	-50	99*	91*	16	15	.
Cc1ccc(/C=N/Nc2cccc3cccnc23)c(O)c1	-67	-152	-123	-223	-76	-77	.	.
COCCNC(=O)C(=O)Nc1ccc2c(c1)N(S(=O)(=O)c1cccs1)CCC2	-8	60*	3	56*	18	24	72*	64*
COc1cccc(N2CCN(c3ncnc4c3[nH]c3ccccc34)CC2C)c1 (centres undefined)	.	54*	16	100*	.	79*	98*	3
O=C(NCc1cccc(OC(F)(F)F)c1)C1CCC(=O)N(Cc2cccc(F)c2)C1 (centres undefined)	10	2	-12	3	-1	.	.	.
